# Measured values: PubChem BioAssay AID1861 (The Scripps Research Institute Molecular Screening Center, 2009)
# Hit rate of the full screen: of about 290,000 compounds, about 3,100 (1.1%) were called active. For the sample, actives were picked, then their nearest neighbours and some compounds at random. A number with no mark means an inactive call. Cut-off read from the data, not from the text of the source: active = inhibition above about 16% (passing the limit was not always enough); inactive = the rest.
# Target: Neuropeptides B/W receptor type 1 (Homo sapiens) (UniProt P48145)
# Experiment: GPR7 receptor antagonists, primary screen, cell-based, fluorescence, single concentration (AID 1861);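 note: cells stimulated with the agonist NPW; 0% = agonist with vehicle and 100% = vehicle without agonist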
# Conditions: GPR7-expressing cells, fluorescence antagonist assay; at 4.4 µM; stronger effect = higher value
# Sequence of Neuropeptides B/W receptor type 1 (Homo sapiens) (P48145 whole entry, looked up): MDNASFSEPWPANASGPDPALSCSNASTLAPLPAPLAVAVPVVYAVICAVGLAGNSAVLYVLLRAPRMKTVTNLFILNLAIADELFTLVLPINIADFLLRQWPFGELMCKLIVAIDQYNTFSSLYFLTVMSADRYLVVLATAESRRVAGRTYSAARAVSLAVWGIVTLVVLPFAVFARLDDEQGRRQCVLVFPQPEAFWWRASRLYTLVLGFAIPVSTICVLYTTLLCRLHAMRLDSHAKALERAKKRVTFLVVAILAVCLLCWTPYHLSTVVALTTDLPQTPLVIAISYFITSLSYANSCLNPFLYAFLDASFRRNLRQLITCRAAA
row,SMILES,inhibition
1,Cc1ccc(S(=O)(=O)N2CCN(c3ccccc3)CC2)cc1C,0.58%
2,CCc1ccc(S(=O)(=O)Nc2cc3c(cc2N2CCCCC2)n(C)c(=O)c(=O)n3C)cc1,4.78%
3,O=C1CSC(c2ccccc2)N1c1nc(-c2ccc(Cl)cc2Cl)cs1 (centres undefined),-0.11%
4,COc1ccc(C2Nc3ccccc3C(=O)N2Cc2ccccc2)cc1Cn1nnc2ccccc21 (centres undefined),28.4% (active)
5,CCc1cccc(C)c1NS(=O)(=O)c1c(C)nc2sccn2c1=O,-6.98%
6,O=C(Nc1ccccc1F)c1ccc2c(c1)OCO2,30.2% (active)
7,COc1cc(NC(=O)c2ccccc2NS(=O)(=O)c2ccc(Cl)s2)cc(OC)c1,26.7% (active)
8,COc1cc(CNC2CCCCC2)c(Br)cc1OC1CCCC1,-7.35%
9,Cc1cccc(NC(=O)CSc2nnc(-c3ccco3)o2)c1,2.82%
10,CCOc1ncccc1C(=O)NCCc1ccc(OC)cc1,24.6% (active)
11,COc1ccccc1N1CCN(c2ncnc3sc(C)c(-c4ccccc4)c23)CC1,27% (active)
12,CCCCOC(=O)Cn1c(=N)n(CCN(CC)CC)c2ccccc21,2.44%
13,CC(C)OCCCNc1ncnc2c1[nH]c1ccc(F)cc12,26.6% (active)
14,O=c1c([N+](=O)[O-])cc(C(F)(F)F)cn1Cc1cccc(Cl)c1,1%
15,CC1=C(C(=O)OC(C)(C)C)C(c2ccc(Br)cc2)NC(=O)N1CCCC(=O)O (centres undefined),-5.35%
16,CCCCN(CC)C(=O)c1ccc2c(c1)OCO2,11.2%
17,CC(=O)N1c2ccc(S(=O)(=O)N3CCCC(C(=O)Nc4cccc(Cl)c4)C3)cc2CC1C (centres undefined),2.68%
18,CCn1c(CC(=O)Nc2ccccc2)nnc1SCC(=O)N1CCOCC1,-9.92%
19,COc1ccc(C(=O)CSc2nnc(COc3ccccc3)n2Cc2ccco2)cc1,42.3% (active)
20,Cc1ccc(CS(=O)(=O)c2ncc(Cl)c(C(=O)Nc3nnc(C)s3)n2)cc1,-20.2%
21,COc1ccccc1C(=O)OCC(=O)NCCNC(=O)COC(=O)c1ccccc1OC,1.57%
22,CCn1c(SCC(=O)Nc2ccc3c(c2)OCCO3)nnc1-c1ccncc1,-4.19%
23,CCN(CC)S(=O)(=O)c1ccc(C(=O)N2CCN(C3=NS(=O)(=O)c4ccccc43)CC2)cc1,-4.91%
24,Cn1c2ccc(F)cc2c2nnc(NN)nc21,-11.3%

row,SMILES,inhibition
1,COc1ccc(OC)c(C(c2nnnn2C(C)(C)C)N2CCc3ccccc3C2)c1 (centres undefined),24% (active)
2,COc1cc(OC)c(-n2c(C)cc(C=O)c2C)cc1Cl,-3.29%
3,O=C(CCCN1CCc2[nH]c3ccc(F)cc3c2C1)c1ccc(F)cc1,33.9% (active)
4,O=C(Nc1ccccc1Cl)Nn1cnnc1,-16.3%
5,CCCCCCCCCCOC(=O)Cn1c(COc2ccc(C)cc2)[n+](C)c2ccccc21,19.5%
6,O=C(Nc1ccc(-c2ccc3nncn3n2)cc1)C1CCCCC1,-11.2%
7,COc1cccc2[nH]c(C(=O)NCCc3ccccc3)cc12,-9.64%
8,COC(=O)CCC(=O)N1CCCC(CO)(Cc2ccccc2)C1 (centres undefined),-0.55%
9,Cc1ccc(C(=O)NCCN2CCOCC2)cc1C,3.82%
10,CCc1ccc(NC(=O)Cn2nnc(C(=O)NCc3ccc(OC)cc3)c2N)cc1,-9.93%
11,COc1cc(-c2nn3c(-c4cccc(C)c4)nnc3s2)cc(OC)c1OC,12.2%
12,Cc1cnc(CN(C)C(=O)C2CCC(=O)N(CCc3cccc(F)c3)C2)[nH]1 (centres undefined),-18.8%
13,OC(CNCc1ccc2c(c1)OCO2)COc1ccccc1 (centres undefined),-0.63%
14,CCOc1ccc(N/C(N)=N/c2nc(C)c(C)c(=O)[nH]2)cc1,6%
15,O=C(Nc1ccccc1C(=O)O)c1ccc(N2C(=O)C3CC=CCC3C2=O)cc1 (centres undefined),-9.35%
16,COC(=O)CN1C(=O)C(C)(C)Oc2ccc(C(=O)Nc3cccc(OC)c3)cc21,-8.64%
17,CS(=O)(=O)N(Cc1ccc(Cl)cc1)c1ccc(C(=O)NCCSCc2ccco2)cc1,30.2% (active)
18,COCCN(Cc1cc2cc3c(cc2nc1Cl)OCO3)C(=O)c1cccc(C)c1,21.6% (active)
19,Cc1nn(Cc2ccccc2)c(Cl)c1C(=O)OC1CCOC1=O (centres undefined),-6.27%
20,CCCOc1cccc(C(=O)Nc2ccccc2C(=O)N2CCN(C)CC2)c1,-9.32%
21,O=C(Cc1ccccn1)c1ccc(O)cc1O,1.18%
22,COc1ccc(CCNC(=O)C(=O)NCC2OCCN2S(=O)(=O)c2cccs2)cc1OC (centres undefined),-18.7%
23,Cn1nccc1/C=N\NC(=O)c1ccc(Cl)cc1,-6.59%
24,COc1ccc(Nc2cc(Cl)ccc2C(=O)O)cn1,-11.5%

row,SMILES,inhibition
1,CCN(CC)c1ccc(C2C3CCCCC3(O)CCN2CC(=O)Nc2ccccc2)cc1 (centres undefined),0.06%
2,CCOC(=O)c1sc(NC(=O)CSc2nnc(-c3ccco3)o2)c(C(=O)OCC)c1C,-9.68%
3,Cc1ccc(C(=O)OCC(=O)NCc2ccc3c(c2)OCO3)s1,-1.76%
4,COc1cccc(CNS(=O)(=O)c2ccc3c(c2)CC(C)N3C(=O)C2CCC2)c1 (centres undefined),17.9%
5,COc1ccc(NC(=O)C2C3CCC(O3)C2C(=O)O)cc1OC (centres undefined),-10.2%
6,O=C(CN1CCN(C(=S)NC2CCCC2)CC1)Nc1ccc(Oc2ccccc2)cc1,22.4% (active)
7,Cn1nccc1C(=O)N1CCCC(C(=O)c2ccc(Oc3ccccc3)cc2)C1 (centres undefined),-11.3%
8,COCCOC1CCN(C(=O)c2ccc(OC)c(OC3CCN(C(C)C)CC3)c2)CC1,-13.7%
9,N#CCOc1ccc(C2=NO[C@@H]3[C@@H]4C[C@@H]([C@H]5C(=O)N(c6ccc7c(c6)OCO7)C(=O)[C@@H]45)[C@H]23)cc1,4.89%
10,O=C(CC(=O)Nc1ccc(Cl)c(Cl)c1)N/N=C/c1ccc(O)cc1,24.6% (active)
11,CCOC(=O)c1cnc2ccc(F)cc2c1Nc1ccc2c(c1)OCCO2,-2.1%
12,CN(C)c1nc(=Nc2cccc(Cl)c2)ss1,-8.61%
13,O=C(CC1SC(=Nc2ccccc2)N(Cc2ccccn2)C1=O)Nc1cccc(Cl)c1 (centres undefined),-4.47%
14,CN(C)CCCN(C(=O)c1ccc(S(=O)(=O)N2CCCc3ccccc32)cc1)c1nc2ccc(F)cc2s1,41.8% (active)
15,O=C(O)CN1CCN(C(c2ccccc2)c2ccccc2)CC1,-8.01%
16,O=C(Nc1cccc(Cl)c1)c1cc([N+](=O)[O-])ccc1N1CCN(CCO)CC1,6.31%
17,Clc1ccc(N/N=C/c2cccs2)nn1,-9.79%
18,Cc1ccc(SCc2cc(=O)[nH]c(N3CCCCC3)n2)cc1,25.9% (active)
19,NNC(=O)CSc1nnc(-c2ccccc2)n1-c1ccccc1,25.5%
20,CC(C)OC(=O)CN1C(=O)C(=O)c2ccccc21,-2.31%
21,Cc1c(CCC(=O)N[C@@H](CC(C)C)C(=O)O)c(=O)oc2c(C)c3oc4c(c3cc12)CCCC4,-11.3%
22,Cc1ccc2nc(C)c3c(c2c1)N(c1ccccc1)CC3,36.7% (active)
23,O=C(NC(=O)c1ccccc1)Nc1ccccc1O,40.9% (active)
24,CSCc1ccc(C(=O)Nc2cc(C)cc(C)c2)cc1,3.49%

row,SMILES,inhibition
1,OC(COc1ccc2ccccc2c1)CN1CCOCC1 (centres undefined),-2.78%
2,COc1ccc2oc(=N)c(C(=O)Nc3ccc(Br)cc3)cc2c1,-2.95%
3,N=c1c2c(-c3ccccc3)c(-c3ccccc3)oc2ncn1Cc1ccco1,-7.33%
4,Cc1cccc(NC(=S)NCCc2ccc(Cl)cc2)c1C,-3.82%
5,COc1cccc(/C=N/Nc2ccc(Cl)nn2)c1,-14.8%
6,CC(C)CN(C(=O)c1cccc(S(=O)(=O)N2CCCCC2)c1)C1CCS(=O)(=O)C1 (centres undefined),3.39%
7,O=C(CCSc1ccccc1)N1CCN(c2ccccc2F)CC1,1.08%
8,C/C(=N\NC(=O)c1cc2c(s1)CCC(C)C2)c1cccnc1 (centres undefined),-6.07%
9,C=CCNC(=O)COC(=O)c1ccccc1C(=O)N(C)C1CCCCC1,23.4% (active)
10,CCOc1ccc2nc(N(CCCN(C)C)C(=O)c3ccc(C(=O)c4ccccc4)cc3)sc2c1,6.16%
11,CC(=O)NC(C)c1nc2ccccc2n1Cc1ccccc1F (centres undefined),-2.12%
12,O=C(c1ccco1)N1CCN(Cc2cccc(C(F)(F)F)c2)CC1,-13.2%
13,Clc1ccc(C[n+]2cc(-c3ccccc3)n3c2CCC3)cc1,-5.39%
14,Cc1nn(-c2ccccc2)c2c1c(C)c(CCC(=O)NCC1CCCO1)c(=O)n2C (centres undefined),-15.7%
15,CC(=O)Nc1ccc(OCC(O)CN2CCN(c3ccccc3Cl)CC2)cc1 (centres undefined),13%
16,Cc1cccc(NC(=O)COC(=O)CCc2ccccc2)c1C,-16.3%
17,Cc1cc(-c2ccccc2)n2nc(C)c(-c3ccccc3)c2n1,-10.5%
18,Cc1ccc(C(=O)NCC(=O)OCC(=O)NC2CCCCCCC2)cc1,-6.33%
19,COc1ccc(CS(=O)/C(Cl)=C(/Cl)C(=O)Nc2ccc(OC)nc2)cc1 (centres undefined),24.2% (active)
20,COc1ccc(CCNC(=O)c2ccccc2OCc2ccccc2)cc1,1.73%
21,CNC(=O)c1sc(Nc2ccc(OCc3ccccc3)cc2)nc1C,1.33%
22,CCOC(=O)Cn1c(CN(Cc2ccccc2)Cc2ccccc2)nc2c1c(=O)[nH]c(=O)n2C,-9.45%
